Results taken from PubChem BioAssay.

Test: modulators of HCV replicon luciferase signal, primary screen, HCV replication inhibitor project, Huh7 cells, luciferase reporter (AID 1109);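 note: huh7 hepatoma cells harbouring a luciferase neomycin HCV replicon reporter; luciferase luminescence as measure of HCV replicon replication; test concentration not given here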
Conditions: 48 h, higher = more signal

Structure (SMILES) | z-score
COC(=O)c1c(CC[C@@H](CO)NC(=O)N[C@@H](Cc2ccccc2)Cn2cc(C3(O)CCCCC3)nn2)oc(C(C)=O)c1C(=O)OC | -1.47
Cc1ccc(S[C@]2(C(=O)NCc3ccccc3)CC(=O)N(Cc3ccccc3Cl)[C@@H]2c2ccc(CO)cc2I)cc1 | -1.74
COCCOC(=O)N1C(=O)[C@@]2(c3cc(C#Cc4ccc(OC)cc4)ccc31)[C@H](C(=O)N1CCN(c3ncccn3)CC1)[C@H]1C(=O)O[C@H](c3ccccc3)[C@H](c3ccccc3)N1[C@@H]2c1ccc(O)cc1 | -1.39
CC(C)(C)OC(=O)CC[C@@]1(C(=O)NCCN2CCOCC2)N=C(c2ccc(OCCCO)cc2)O[C@@H]1c1ccccc1 | 0.988
COCCOC(=O)N1C(=O)[C@@]2(c3cc(C#CC4(O)CCCCCC4)ccc31)[C@H](C(=O)N1CCCCCCC1)[C@H]1C(=O)O[C@H](c3ccccc3)[C@H](c3ccccc3)N1[C@@H]2c1ccccc1OCCO | -1.61
CC(C)c1ccc(NN2C(C(O)c3c(F)cccc3Cl)C=CC3C(=O)N(c4ccccc4)C(=O)C32)cc1 (stereo unspecified) | -0.242
O=C1OCC=C[C@H]2OC34C=CCN(c5ccc6ccccc6c5)C(=O)[C@H]3N(CCCO)C(=O)[C@@H]4[C@@H]12 (stereo partly specified) | -0.805
CCCCC(CC)C(O)C1C=CC2C(=O)N(c3ccccc3)C(=O)C2N1Nc1ccccc1 (stereo unspecified) | -1.71
O=C1C=CC(=O)[C@@H]2CC(COc3ccccc3)=C3[C@@H](CCc4ccccc4)OB(O)C[C@@H]3[C@H]12 | -1.64
NC(=O)NCC#Cc1ccc2c(c1)[C@]1(C(=O)N2)[C@H](C(=O)NC[C@H](O)c2ccccc2)[C@H]2C(=O)O[C@H](c3ccccc3)[C@H](c3ccccc3)N2[C@@H]1c1ccc(O)cc1 | -0.257
COC(=O)[C@@]1(Cc2ccccc2)[C@H]2c3cc(C(=O)N(C)C)n(Cc4c(-c5ccccc5)noc4C)c3C[C@H]2CN1C(=O)c1ccccc1 | -0.535
[N-]=[N+]=Nc1ccccc1[C@H]1OC(c2ccc(OCCCO)cc2)=N[C@@]1(CCS(=O)(=O)c1ccccc1)C(=O)O | 0.86
COCCCNC(=O)[C@@]1(C)c2ccccc2C(=O)N(Cc2cc(C(F)(F)F)cc(C(F)(F)F)c2)[C@H]1c1ccc(CO)cc1 | 0.261
CC(C)(C)N1CC=CC23O[C@@H]4C=CCOC(=O)[C@@H]4[C@H]2C(=O)N(CCCCCO)[C@@H]3C1=O (stereo partly specified) | -0.394
CC(C)N1C(=O)c2ccccc2[C@@H](C(=O)NCCCN(C)C)[C@@H]1c1ccc(CO)cc1 | 0.19
COc1ccc(C(=O)Nc2cccc(CN3C(=O)[C@]4(O[C@H](CC(=O)N5CCC[C@H]5CO)[C@@H]([Si](C)(C)c5ccc(OC)cc5)[C@@H]4C)c4ccccc43)c2)cc1 | -2.84
O=C(CS)NCCCCCCNC(=O)[C@@H]1C[C@@H]2C(=O)N3CCC[C@H]3C(=O)N2[C@@H]1c1ccc(O)cc1 | -0.695
C=C[C@@H](COC(C)=O)N(Cc1ccccc1[N+](=O)[O-])S(=O)(=O)c1ccc(Br)cc1 | -1.86

Structure (SMILES) | z-score
COc1cc2c(cc1O)C(C)N(Cc1cccc(OC(F)(F)F)c1)CC2 (stereo unspecified) | -0.815
CC(C)N1C(=O)C[C@@](C(=O)NCc2ccccc2)(c2ccc([N+](=O)[O-])cc2)[C@H]1c1ccc(CO)cc1 | -0.0323
CCCN1C(=O)[C@]2(COC(c3ccc(OCCCO)cc3)=N2)Cc2ccccc21 | 0.0172
COC(=O)C(CC#Cc1ccc2c(c1)[C@]1(C(=O)N2)[C@H](c2ccc(OCCO)cc2)N2[C@H](c3ccccc3)[C@H](c3ccccc3)OC(=O)[C@H]2[C@@H]1C(=O)NC[C@H](O)c1ccccc1)C(=O)OC | -1.39
O=C1C2C=CC(C(O)c3ccc(B(O)O)cc3)N(Nc3ccccc3)C2C(=O)N1c1ccccc1 (stereo unspecified) | -1.49
O=C1O[C@H](c2ccccc2)[C@H](c2ccccc2)N2[C@H]1[C@@H](C(=O)NC[C@H](O)c1ccccc1)[C@]1(C(=O)Nc3ccc(C#CCCO)cc31)[C@H]2c1ccc(O)cc1 | -1.07
O=C1O[C@@H](c2ccccc2)[C@@H](c2ccccc2)N2[C@@H](c3ccc(O)cc3)[C@]3(C(=O)Nc4ccc(C#CC5=CCCCC5)cc43)[C@@H](C(=O)O)[C@H]12 | 0.0664
CCOC(=O)C1=CCC(c2ccc(C#N)cc2)N(S(=O)(=O)c2ccc(C)cc2)C1 (stereo unspecified) | -2.66
CCN(CC)c1ccc(N2CC=CC34O[C@@H]5C=CCCOC(=O)C5[C@H]3C(=O)N(CCCCCO)[C@@H]4C2=O)cc1 (stereo partly specified) | 0.348
COc1c(C)cc(-c2cc3c(c(-c4ccc(Oc5ccccc5)cc4)n2)[Si](C(C)C)(C(C)C)OC3)cc1C | -0.382
CCOC(=O)C[C@H]1[C@H](OC(=O)c2ccc(-c3ccccc3)cc2)[C@@H](NC(=O)c2ccc3ccccc3c2)c2cc(OCCCO)ccc2N1C(=O)Cc1ccc(OC)cc1 | -0.983
CC(C)C(=C=CC[C@@H](O)c1ccccc1OCCO)C[C@@H](O)c1ccccn1 | -1.14
CN(C)C(=O)[C@@]1(CCC(=O)OC(C)(C)C)N=C(c2ccc(OCCCO)cc2)O[C@H]1c1ccccc1 | -1.01
C=CCN1C(=O)[C@]2(O[C@H](CCO)[C@@H]([Si](C)(C)c3ccc(OC)cc3)[C@@H]2C)c2cc(NC(=O)[C@H](C)O)ccc21 | -4.97
Cc1ccc(S[C@]2(C(=O)NCCN3CCOCC3)CC(=O)N(Cc3cc(C(F)(F)F)cc(C(F)(F)F)c3)[C@@H]2c2ccc(CO)cc2I)cc1 | -1.59
CCOC(=O)C[C@H]1[C@H](OC(=O)c2ccc(C(=O)c3ccccc3)cc2)[C@@H](NC(=O)C2CCCCC2)c2cc(OCCCO)ccc2N1C(=O)c1ccccc1 | -2.27
CC(C)(C)N1CC=CC23O[C@@H]4/C=C\CCCOC(=O)C4[C@H]2C(=O)N(CCO)[C@@H]3C1=O (stereo partly specified) | -0.95
CC1CC/C=C\[C@H]2OC34C=CCN(Cc5ccccc5)C(=O)[C@H]3N(CCCCCO)C(=O)[C@@H]4C2C(=O)O1 (stereo partly specified) | 0.28
